Screening results: PubChem BioAssay, National Center for Advancing Translational Sciences (NCATS)
MARV entry inh: blocks Marburg virus binding to or entry into cells; 1.8% of 300,000 active; Potency, µM (titrated, usually from 37.8 µM), usual class: inhibitors; Marburg virus pseudotyped entry inhibition, cell reporter; calls by dose curve; tested in HEK293 cells
Shiga inhibitor: blocks Shiga toxin action in Vero cells | Vero cells, Shiga toxin protein synthesis inhibition reporter | inhibition, % at 38.7 µM | 9.2% of 290,000 active | AID 2315; in the data active = inhibition mostly above about 28%, no sharp cut-off; inactive = mostly below about 43%
FMDV inh: antivirals against foot and mouth disease virus; FMDV antiviral cell-based qHTS; Potency, µM (titrated, usually from 57.9 µM), most hits filed as inhibitors; 1.2% of 410,000 active; AID 1159524; calls by dose curve; tested in HEK293T cells; also: read-out not given here; nearly all actives have a fitted effect of over 45% in size
LASV entry inh: inhibitors of Lassa virus binding or cell entry; Lassa virus pseudotype entry inhibition, cell reporter; Potency, µM (doses to about 37.9 µM), hits mostly inhibitors; 1.2% of 300,000 active; AID 540256; calls by dose curve; tested in HEK293 cells; also: nearly all actives have a fitted effect of over 50% in size
CHX counter: counter-screen hit for Shiga toxin inhibitors, cycloheximide | max response, % | 12% of 300,000 active | cell reporter, cycloheximide protein synthesis inhibition counterscreen; in the data active = max response mostly above about 13%, no sharp cut-off; inactive = mostly below about 14%; also: read at 38.3 µM for the half of the compounds with a filed dose
HCV inh: HCV inhibition | 3.4% of 340,000 active | Huh7.5.1 HCVcc-Cre infection, luciferase reporter, 44 h | Potency, µM (titrated, usually from 41.8 µM), actives largely listed as inhibitors; active = well fitted inhibition curve with a large enough effect; inconclusive = small, poorly fitted or top-dose-only effect, or another doubt; inactive = no such curve, though single readings can be large or run the other way
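Cells (1,000/well) were plated 4 h before compound, then infected with HCVcc-Cre virus (~0.5 moi). After 44 h further culture, infection was read as luciferase luminescence following a 15 min substrate incubation at room temperature.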
Of the large screens only hits and unclear results are named; the others gave an inactive call. Sampled rows, rich in hits. Any-hit rate of the full collection: about 13%.

CC1(C(=O)Nc2cccc(C#N)c2)CCN1C(=O)Cc1ccc(-c2ccccc2)cc1 (centres undefined)	FMDV inh 25.1µM (no result: MARV entry inh, Shiga inhibitor, LASV entry inh, CHX counter, HCV inh)
Cc1ccc(Nc2nc3c(c(=O)[nH]2)CCCC3)cc1	HCV inh inconclusive
CCCNC(=O)C1(C)CCN1C(=O)C/C=C/c1ccccc1 (centres undefined)	none (no result: MARV entry inh, Shiga inhibitor, LASV entry inh, CHX counter, HCV inh)
C=CCc1cc(Cl)ccc1OCCCNC(C)CC (centres undefined)	MARV entry inh 2.9µM, FMDV inh inconclusive, LASV entry inh inconclusive, HCV inh 13µM
CCc1ccc(C(=O)CCC2CCCCC2=O)cc1 (centres undefined)	Shiga inhibitor 96, CHX counter 36
O=C(NCCc1cccc(Cl)c1)c1ccc(Cl)c([N+](=O)[O-])c1	MARV entry inh inconclusive, LASV entry inh inconclusive
O=C(COC(=O)c1ccco1)Nc1nnc(-c2ccccc2)o1	none (no result: Shiga inhibitor, CHX counter)
